Records with an inconclusive call do not appear. Calls of active or inactive are those of the source. Calls follow the shape of the dose curve; as a rule, active = well fitted activation curve with a large enough effect; inconclusive = small, poorly fitted or top-dose-only effect; inactive = no such curve, though single readings can be large or run the other way.
Experiment: qHTS Assay for Rab9 Promoter Activators: Hit Validation Using Renilla Luciferase Read-Out for Rab9; as to activation, negative = inhibition: % of control where 0% means no effect
Conditions: Huh7 Rab9 promoter Renilla luciferase reporter, 24 h; series mostly up to 76.9 µM; activation, negative = inhibition: at the top concentration
From the text: Niemann Pick Type C (NPC) is a rare neurodegenerative lipidosis that is characterized by lipid storage in the endosomal/lysosomal system. Treatment modalities for this devastating disease are currently non-existent due to the severe obstacles associated with accessing the central nervous system with proteins or genes. The majority of mutations causing NPC disease are missense mutations that are distributed throughout the length of the NPC1 protein, with the most prevalent being the I1061T allele. Although NPC1 mutant proteins may be functional, they are typically trapped in the ER due to misfolding. […] We have developed and optimized a cell based renilla luciferase reporter assay in 1536 well format for the identification of up-regulators of the mutant Rab9 promoter. This assay presents data on the validation of hits from the primary screen, which used a firefly luciferase read-out. NIH Chemical Genomics Center [NCGC] NIH Molecular Libraries Probe Production centers Network [MLPCN] MLPCN Grant: MH089375 Assay Submitter (PI): Yiannis A. Ioannou
Huh7 cells stably expressing NPC promoter-luciferase will be seeded at 1,500 cells/well in 5 uL in 1,536-well white opaque plates with 23 nL/well of compound in DMSO solution. The assay plates will be incubated at 37 deg C for 24 hours, after which 3 uL/well BriteLite plus luciferase detection reagent mixture (Perkin Elmer) will be added. Luminescence signal will be measured in a ViewLux plate reader (Perkin Elmer) after a 10 minute incubation at the room temperature.
Potency is read from the fitted curve at half-maximal effect.

activation, negative = inhibition, inactive:
O=C(CCN1C(=O)c2ccccc2C1=O)Nc1ccc(-c2nc3ccccc3s2)cc1 -38%, CCC(=O)Nc1cc(-c2cc3ccccc3oc2=O)ccc1OC -6.1%, Nc1c(N(CCO)C(=O)/C=C/c2ccco2)c(=O)[nH]c(=O)n1Cc1ccccc1 5.1%, O=C(CSc1nnc(-c2ccccn2)o1)Nc1ccccc1F -6.23%, Cc1csc(NC(=O)CSc2nnc(-c3ccncc3)o2)n1 -4.81%, O=C(COC(=O)c1ccc(-c2nnc(-c3ccccc3)o2)cc1)c1ccccc1 -3.43%, CCOc1cc(C(=O)N=c2sccn2C)ccc1OC(F)F -5.54%, CCCNC(=O)C1CCN(S(=O)(=O)c2ccc3[nH]c(=O)ccc3c2)CC1 -0.496%, O=C(NCCSCc1c(F)cccc1Cl)c1ccc(CN2CCOCC2)cc1 -41.4%, COc1ccc(-n2cc(-c3ccc(Cl)cc3)[nH]c2=S)cc1 -6.48%, O=C(CN1C(=O)COc2ccc(Cl)cc21)NCC1CCCO1 (stereo not given) 9.31%, C=CCc1ccc(OCCOCCNCCOC)c(OC)c1 -0.15%, Cc1ccccc1NC(=O)Cc1nc(COC(=O)CC(C)c2ccccc2)cs1 (stereo not given) -7.63%, COC(=O)CSc1nc2cc3c(cc2cc1C#N)OCO3 -9.61%, O=C(/C=C/c1ccco1)NCC1OCCc2ccccc21 (stereo not given) 10.4%, COc1ccc(-c2noc(N3CCCC(C(=O)Nc4ccccc4F)C3)n2)cc1 (stereo not given) -4.51%, Cc1c(C(O)CN2CCN(Cc3ccc4c(c3)OCO4)CC2)c2ccccc2n1C (stereo not given) 10.8%, C=CCOC(=O)N1CCN(c2cccc(C(F)(F)F)c2)CC1 -9.5%, NC(=O)C1(NC(=O)[C@@H]2CC3(CC(c4cccc(NC(=O)[C@@H]5CCC(=O)N5)c4)=NO3)CN2C(=O)c2ccccc2)CC1 (stereo not given in full) -2.9%, COc1ccc(C(=O)OCC(=O)N2CCCC2=O)c(OC)c1 0.637%, COc1cccc(C2Nc3ccccc3NC3=C2C(=O)CC(C)(C)C3)c1 (stereo not given) -7.96%, Cc1nc2sc(C(=O)OC(C)C)c(N)c2c(C)c1C 4.33%, CC(=O)Nc1ccc(-c2csc(Nc3ncccn3)n2)cc1 2.38%, Cc1cc(C)cc(N(CC(=O)NC2CCCC2)C(=O)CNC(=O)c2ccco2)c1 -9.62%, CCC1CCCCN1CCCNC(=O)c1ccc2nc(N3CCCCC3)sc2c1 (stereo not given) 0.973%, COc1cccc(NC(=O)CN2C(=O)CSc3ccc(S(=O)(=O)N4CCC(C)CC4)cc32)c1 -70%, Cc1ccc2nc(NC(=O)CCn3cccc3)sc2c1 -6.39%, COc1ccc(NC(=O)CCCN2C(=O)C(c3ccccc3)Oc3cccnc32)cc1OC (stereo not given) -24.3%, Cc1ccc(NC(=O)c2ncc(Cl)c(Cl)c2Cl)cc1C -39.1%, Cc1ccc(C#N)c(SCC(=O)Nc2nccs2)n1 0.867%, Nc1nc(SCCO)[nH]c(=O)c1NC(=O)c1ccco1 5.9%, CCCCc1cc(=O)oc2cc(OCC(=O)N3CCOCC3)ccc12 5.89%, O=[N+]([O-])c1cnccc1Nc1ccc(F)cc1 -17.4%, Cc1ccc2nc(Nc3ccc(Cl)cc3)c3nncn3c2c1 -9.4%, CCOc1ccc(CNC(=O)C2CCCN(S(C)(=O)=O)C2)cc1OC (stereo not given) -1.74%, O=C(N/N=C/c1ccc(-c2ccc(Br)cc2)o1)c1ccc2c(c1)OCO2 -4.86%, O=C(CCS(=O)(=O)c1ccccc1)Nc1ccc(-c2nc3ccccc3s2)cc1 4.91%, COc1ccc(-c2nnc(SCC(=O)/C(C#N)=C(\C)N)o2)cc1 -3.43%

Potency, active:
CCOC(=O)c1ccccc1NC(=O)CSc1nnc(Cc2cccn2C)n1-c1ccc(F)cc1 36.8 µM, COc1ccc([N+](=O)[O-])cc1COc1ccc2c(-c3ccccc3)cc(=O)oc2c1 3.28 µM
